Experimental findings from PubChem BioAssay (NCI) are described below.

About 83,000 compounds went through this panel and 20% of them were active in at least one assay; those are over-represented in the sample as a whole.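 96-well plates, one dose, 48 hours. Percent growth reported; active if below 10.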 Values without a mark were called inactive. Active and inactive are the calls of the source.

Holding throughout (test): NCI-60 one-dose screen, 48 h (100 = growth as untreated, 0 = no growth, -100 = all killed)
Common to all, as to settings: 10 µM unless noted

The subject of experiment [1] is SR leukemia.
Experiment [2] has as its system RPMI-8226 leukemia.
In experiment [3] the test system is OVCAR-8 ovarian.
For experiment [4], the system named is OVCAR-4 ovarian.
The test system of experiment [5] is SK-OV-3 ovarian.
The test system of experiment [6] is IGROV1 ovarian.
Experiment [7] concerns OVCAR-3 ovarian.
For experiment [8], the system named is HS 578T breast.
For experiment [9], the system named is NCI/ADR-RES ovarian.
For experiment [10], the system named is OVCAR-5 ovarian.

As for `COc1ccc2c(c1)/C(=C/c1c(-c3cc(OC)c(OC)c(OC)c3)nc3sccn13)C(=O)N2`, the growth in experiment [1] is -41.1% (active); in experiment [2], 60.7%; in experiment [3] it was 105%; in [4], 95.8%; in experiment [5], 106%; in [6], 29.2%. The growth in [7] is 99.5%; in experiment [8] it was 85.7%; in experiment [9] it was 98.9%.

`CCCCCCCCCCCCOC(=O)/C=C\C(=O)NC(N)=O`: the growth in experiment [1] was 3.65% (active); in experiment [2], 4% (active); in experiment [3], 70.6%; in [4], 86%; in [5], 97.8%; in experiment [6], 73%. In addition, the growth in [7] is 92.4%; in experiment [8], 86%; in experiment [9] it was 88.4%.

For `CCn1cc(C(=O)O)c(=O)c2cc(F)c(N3CCN(S(=O)(=O)c4ccc(Cl)cc4)CC3)cc21`, the growth in experiment [2] is 13.4%; in [3], 12.6%; in experiment [10] it was 51.9%; in [4], 37.7%; in experiment [5] it was 40.8%; in experiment [6] it was 9.37% (active). Moreover, the growth in experiment [7] was 28.2%; in experiment [8], 18.9%; in experiment [9] it was 68.7%.

For the compound `CC([C@H]1CC=C2C3CCC4=C[C@@H](N(C)C)CC[C@]4(C)C3CC[C@@]21C)N(C)C` (some centres not stated), the growth was 71.5% in experiment [1]; 85.3% in [3]; 86.3% in experiment [10]; 8.25% (active) in [4]; 80.3% in [5]; 50.8% in experiment [6]. For the same compound, the growth is 42% in experiment [7], 61% in [8] and 68.8% in [9].

`COc1ccc(/C=N/c2cc(C(C)(C)C)nn2-c2ccccc2)cc1`: the growth in [1] was 78.4%; in experiment [3] it was 97%; in experiment [10], 113%; in [4] it was 109%; in experiment [5], 101%; in [6], 125%. Also, the growth in experiment [7] is 125%; in experiment [8], 107%; in [9], 118%.

As for `N#Cc1c2ncccc2c2nnc3cc(Cl)c(Cl)cc3n12`, the growth is 70.2% in experiment [1]; 87.6% in experiment [3]; 90.1% in experiment [10]; 108% in [4]; 104% in [5]; 72.9% in experiment [6]. Also, in experiment [9], the growth is 99.8%.

As to `CCC(C)(CC)c1ccc(O)c(C)c1`, the growth is 98.8% in experiment [2]; 109% in experiment [3]; 109% in [10]; 109% in [4]; 93.4% in experiment [5]; 106% in experiment [6]. The growth in [7] was 116%; in [8], 101%; in [9], 102%.

As for `CC(=O)O.[In]`, the growth in [1] is 93.4%; in experiment [2] it was 102%; in [3], 102%; in [4], 114%; in experiment [5], 103%; in experiment [6], 106%. Besides, the growth in experiment [9] was 107%.

For `COc1cc([C@@H]2c3cc4c(cc3[C@H](O)[C@H]3COC[C@@H]23)OCO4)cc(OC)c1OC`, the growth in experiment [1] is 25.9%; in experiment [3], 98.9%; in experiment [10] it was 101%; in experiment [4], 85.8%; in experiment [5], 98.3%; in experiment [6] it was 71.1%. Besides, the growth in experiment [7] is 56.8%; in [9] it was 64.9%.

As for `COc1cccc2c1nc1cccc(OC)c1[n+]2[O-]`, the growth is -0.211% (active) in experiment [1]; 51.1% in [2]; 41.7% in experiment [3]; 69.7% in experiment [4]; 29% in experiment [5]; -73.4% (active) in experiment [6]. The growth was 101% in experiment [7], 80% in experiment [8] and 37.4% in [9].

As to `CCCCN(CCCC)c1ccc(C(=O)O)cc1`, the growth in experiment [2] is 102%; in experiment [3], 105%; in [10], 108%; in experiment [4], 101%; in experiment [5], 98.5%; in [6] it was 99.3%. The growth was 106% in experiment [7], 109% in experiment [8] and 106% in experiment [9].

In the case of `COc1cc(CCNc2cnc3cc(N)cc(N)c3n2)cc(OC)c1`, the growth was 86% in [2]; 98.6% in experiment [3]; 92.3% in experiment [10]; 93.8% in experiment [4]; 168% in experiment [5]; 103% in [6]. In addition, the growth in [7] is 92.6%; in experiment [8], 132%; in experiment [9], 105%.

In the case of `CCCCCCN(CCCCCC)CCC(=O)Nc1ccc(S(=O)(=O)c2ccc(NC(=O)CCN(CCCCCC)CCCCCC)cc2)cc1`, the growth in [1] was 7.85% (active); in [2] it was 60.7%; in experiment [3], 90.8%; in experiment [4], 77.6%; in [5] it was 84.2%; in experiment [6] it was 84.3%. Further, the growth in experiment [7] is 80.7%; in experiment [9], 83.8%.

As for `Cc1ccc(C(=O)NN)cc1`, the growth was 80.3% in experiment [1]; 116% in experiment [10]; 98.2% in [4]; 110% in experiment [5]; 124% in experiment [6]; 103% in experiment [9].

`CCCCCCCCCC[N+](C)(C)N`: the growth is 72.7% in [1]; 78.1% in experiment [2]; 88.1% in experiment [3]; 99.1% in experiment [4]; 99.4% in experiment [5]; 83.8% in experiment [6]. Further, the growth in [7] is 100%; in experiment [8] it was 91.9%; in [9], 112%.

`N#Cc1c2cccnc2c2nnc3cc(Cl)c(Cl)cc3n12`: the growth was 5.53% (active) in experiment [1]; 35.3% in experiment [2]; -19.5% (active) in experiment [3]; -4.97% (active) in [4]; 90% in experiment [5]; -9.66% (active) in [7]. The growth is -56.8% (active) in [8] and -5.61% (active) in experiment [9].

On to `COc1cc(-c2nn(-c3ccc(NC(=O)Nc4ccc(Cl)c(C(F)(F)F)c4)cc3)cc2-c2ccncc2)ccc1Cl`, for which the growth in experiment [1] is -1.8% (active); in [3] it was 8.56% (active); in [10] it was 25%; in [4], 23.1%; in experiment [5], 10.7%; in experiment [6], 25.9%. Also, the growth in experiment [7] is 10.9%; in experiment [9] it was -1.19% (active).
